The sequences below were run on VDR homodimer (NR concentration 270 nM) (assay: PBM binding z-score (relative to random genomic background probes); higher = stronger binding; sequences stand for … in GC…GCGATTGACAGCGTAGAATGAAGG).
Summary of the method: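 Ligand-free nuclear receptor dimers were applied to custom Agilent 4×180K protein-binding microarrays whose double-stranded probes carried direct-repeat seeds, single-nucleotide variants, half-site ablations and random human genomic background sequences in 34-nt variable regions. Incubation lasted 1 h. Binding z-scores were computed against the random background probes from regression-normalized fluorescence.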

Sequence	PBM binding z-score
CGAACTAGGGCATCCAGGACAGTGAATACATTGA	0.366
TCGAATAGGTTAGTCGGGGCATTCAGCCAACATA	0.528
TCTGGGAGGACACGAAAGGTCAGAGCTCGACATC	1.27
CCGAGTAGGTTATGGGGCATACAGGCAACGGTGA	0.0894
CAGCCTAGGTCAGGGCCAGTTTAGGAGGAACGTT	-0.142
TAGCCTAGGTCAAGGGCCAGTATACCACGCGAAC	0.272
ACTAGTTGGTCAGCTGAGGTCATACACAATTCGG	4.31
CGTCCAAGGTCAAGGTCAGTCAAAGAGACTCGAA	3.55
AGTCAAAGTTCGTCTAGGTAACGTAAGATATGCT	2.49
CGTTAAAGTTCAACTAAGGTAACGTAAAGCACGC	3.94
ACTTACGGGTCAACGAGGGTATAGCACGCGTATA	2.67
ATCTCTAAGTAAAGATAGTTCAGTGAATGCAAAT	0.578
GATACAGGGTCAGCTAGAGGCTAGAGTATGGAAA	0.266
CCAGACAGGTGAGAAGGGAACTCAGCCTCGATTA	-0.25
CCTGCTAAGTCAATGGTCAGCTAAAGCAGCTCGC	-0.804
CTACCAAGGTGAACAAGGTCGCTGATTACTATTC	1.27
CCTGCTAGGTCATGATCAGCTAATCTACAGTATG	0.00806
TCTAGCAGGACAGAGGGTCACTCAAGAGGTACGG	0.674
ACTAGCAGGCCAAGTTTGGTTCACTCAAACAAAG	0.338
ATCTCTAGCTAACAAGTTCAGTGAAAGAGAGGAC	2.47

Sequence	PBM binding z-score
TCTATCAGGCCAGAGGGTCACTCAAGAGGTACGG	1.16
GTACCAAGGTGCATAGGTCGTTGATGAGTAGGCG	0.968
GCTATTACTTGAAAGGGCAACCGAATGATTCTCG	-0.15
TGTCAAAGTTCAGAGGTAACGTAAGTATCCACAC	2.11
TGGAGTAGGTTAGGGGCATTCAGAATGGCGTCGA	1.57
CCTTACGGGTCACTCCAGTTTATAGCATCGGAGT	2.06
CCGTCTGGGGCAGAAAGGTTACCATACCATCCGG	-0.377
CCTAGTTGGTCAGGAGGGCACACACCGGATATGA	0.549
TCTATTCGTTGATTAGGGCAACCGAAACAGCGGA	-0.134
GCTGCTAGGTCCGGTTGGTCAGCTAACGGGTACG	-0.324
GGAACGAGGGCAAAGTGGATAGCATCTGTCGACG	1.01
GCTAGCAGGCCATTTGGGTCTCTCAATGACGGGC	-0.774
ATCGAAAGTTCGAAGGTGAGTATACCCACCCGAA	1.07
AGAATGAGGTTATTAAAATCAGGGAATTGCGGTC	0.874
ATCTCTAGGTAACAAGTTCAGTGGAAGAGAGGAC	2.02
GGAACGAGGGCAAAGTTGAAAGCATCTGTCGACG	0.999
TCTTTTAGATCAAAGGTTAAGAAAGCCGAAGCCT	-0.294
AGAGCGAGGGCACGCTGAGTTGATAGCAGAGTAG	1.48
ACTCGGAGGACAAAGGTCTGAGCTACGCCAGTGA	-0.296
